In PMC5540273 (PLoS ONE, 2017):

What was measured:
Settings in all cases: concentration: 1 μM, replicates: in singlicate; n = 1
TRPM6 = test system: TRPM6
TSSK1B = test system: TSSK1B
TSSK3 = test system: TSSK3
TTK = test system: TTK
TXK = test system: TXK
[1] = test system: TYK2(JH1domain-catalytic)
[2] = test system: TYK2(JH2domain-pseudokinase)
TYRO3 = test system: TYRO3
ULK1 = test system: ULK1
ULK2 = test system: ULK2
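Note: KINOMEscan kinase panel screen.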

Compound	%Inh (TRPM6)	%Inh (TSSK1B)	%Inh (TSSK3)	%Inh (TTK)	%Inh (TXK)	%Inh [1]	%Inh [2]	%Inh (TYRO3)	%Inh (ULK1)	%Inh (ULK2)
C[C@@H]1CC[C@H](C(=O)NC2CCCCC2)CN1c1cc(-c2ccc3c(N)n[nH]c3c2)nc(N)n1 [GSK2291363]	16%	31%	31%	16%	6%	0%	23%	0%	6%	0%
OCCCNc1nccc(-c2c(-c3cccc(C(F)(F)F)c3)nn3cc(C(F)(F)F)ccc23)n1 [GW630813]	0%	0%	6%	0%	0%	14%	13%	0%	0%	0%
CN(C)c1cc(-c2ccc3c(N)n[nH]c3c2)nc(N)n1 [GSK2219329]	13%	0%	6%	0%	97.2%	14%	25%	0%	0%	0%
COc1cc2ncn(-c3cc(OCc4ccc(S(C)(=O)=O)cc4)c(C(N)=O)s3)c2cc1OC [GW869979]	0%	0%	22%	0%	0%	17%	11%	19%	6%	6%
COc1cc2nccc(Nc3cccc(Oc4ccccc4)c3)c2cc1OC.Cl [GW284543]	11%	11%	13%	0%	3%	5%	0%	0%	6%	15%
O=C(Nc1n[nH]c2cc(-c3ccccc3F)ccc12)C1CC1 [SB-733371]	0%	0%	0%	0%	12%	0%	0%	0%	2%	8%
COC(=O)c1c(-c2ccccc2)c2cc(Br)ccc2c(=O)n1Cc1ccc(S(C)(=O)=O)cc1	2%	0%	0%	31%	12%	7%	15%	1%	0%	13%
FC(F)(F)c1ccc(-c2ncn(CCCN3CCOCC3)c2-c2ccncc2)cc1 [SB-217780]	4%	0%	0%	0%	10%	32%	24%	0%	1%	46%
Fc1cccc(CSc2nnc(-c3ccc4c(c3)CCO4)o2)c1	0%	0%	2%	2%	0%	4%	12%	0%	0%	9%
Nc1nccc2scc(-c3ccc4c(c3)CCN4C(=O)Cc3ccccc3)c12 [GSK2576924]	13%	0%	14%	0%	4%	14%	0%	0%	2%	0%
CC(C)(C)c1ccc(C(=O)Nc2cn3cc(-c4ccccc4)ccc3n2)cc1	0%	0%	8%	0%	9%	0%	6%	5%	0%	49%
CCS(=O)(=O)c1ccc(OC)c(Nc2ncc(-c3ccc(F)cc3)o2)c1.Cl [GW591947]	4%	10%	13%	0%	0%	1%	0%	4%	0%	0%
COc1cc2ncn(-c3cc(OCc4ccncc4)c(C(N)=O)s3)c2cc1OC [GSK336313]	24%	0%	11%	0%	6%	3%	13%	0%	16%	0%
Cc1cccc(-c2cc(-c3c[nH]nc3-c3ccccn3)ccn2)c1 [GW679395]	0%	24%	0%	23%	0%	9%	27%	0%	0%	0%
COc1cc2ncn(-c3cc(OCc4ccncc4Br)c(C(N)=O)s3)c2cc1OC [GW854278]	0%	0%	0%	0%	21%	0%	5%	11%	2%	0%
Cc1cc(Nc2nc(-c3cccc(C)n3)nc3ccccc23)ccn1 [GW872411]	0%	0%	0%	0%	0%	0%	1%	0%	4%	0%
CCc1nc(-c2cccc(C)c2)c(-c2ccncc2)s1	0%	0%	0%	0%	0%	0%	25%	0%	0%	0%

Compound	%Inh (TRPM6)	%Inh (TSSK1B)	%Inh (TSSK3)	%Inh (TTK)	%Inh (TXK)	%Inh [1]	%Inh [2]	%Inh (TYRO3)	%Inh (ULK1)	%Inh (ULK2)
CN1C(=O)C(Nc2ccccc2)=C(c2ccccc2)C1=O [SB-300079]	0%	0%	0%	0%	0%	0%	17%	0%	6%	12%
CCn1c(-c2ccoc2)nc2cnccc21 [SB-733887]	52%	0%	6%	0%	28%	27%	50%	0%	29%	4%
Cl.NS(=O)(=O)c1cccc(Nc2cc(-c3ccc(F)cc3)n[nH]2)c1 [GW824645]	0%	0%	0%	0%	0%	0%	9%	0%	15%	47%
O=C1NC(=O)C(c2ccccc2)=C1Nc1cccc(O)c1 [SB-390534]	0%	0%	0%	0%	14%	14%	0%	0%	0%	12%
COc1cc(OC)cc(-c2cc3cnc(N)nc3nc2NC(=O)NC(C)(C)C)c1	0%	9%	0%	0%	19%	0%	3%	100%	0%	0%
COc1cccc(-n2cnc3c(N)ncnc32)c1 [SKF-97416]	65%	0%	21%	44%	11%	83%	40%	0%	45%	39%
COc1ccc(-n2cnc3c(N)ncnc32)cc1 [SKF-97236]	66%	11%	0%	28%	12%	11%	24%	0%	21%	10%
Nc1ncnc2c1ncn2-c1ccc(Cl)cc1 [AH2635]	44%	0%	16%	0%	5%	25%	39%	0%	0%	0%
Cc1nnc(-c2ccc3ncn(-c4ccc(S(C)=O)cc4)c3c2)o1 (stereo not shown)	0%	0%	6%	0%	5%	0%	2%	12%	0%	0%
Nc1n[nH]c2nnc(-c3ccccc3)c(-c3ccccc3)c12 [GW554060]	0%	13%	20%	0%	12%	34%	55%	10%	27%	8%
Cc1ccccc1COc1cc(-n2cnc3cc(Cl)ccc32)sc1C(N)=O [GW813349]	0%	3%	0%	2%	9%	5%	5%	5%	0%	0%
COc1cc(Nc2ccnc3ccc(C(F)(F)F)cc23)cc(OC)c1OC [GW577382]	0%	0%	13%	17%	54%	19%	0%	0%	0%	0%
COC(=O)c1c(-c2ccccc2)c2cc(Br)ccc2c(=O)n1Cc1ccc(NC(=O)CCC(=O)O)cc1	0%	0%	0%	9%	39%	4%	0%	0%	8%	11%
Cn1c(=O)c(F)c(Nc2ccc(I)cc2F)c2c(=O)n(OC[C@H](O)CO)cnc21	0%	0%	0%	15%	23%	0%	0%	2%	0%	0%
O=C(Nc1n[nH]c2nc(-c3ccccc3)c(Br)cc12)C1CC1 [SB-708998]	18%	25%	14%	24%	14%	14%	1%	0%	30%	0%
CN1C(=O)C(Nc2cc(Cl)c(O)c(Cl)c2)=C(c2ccc(Cl)cc2)C1=O [SB-404321]	0%	0%	22%	0%	0%	0%	13%	0%	0%	0%
O=c1cc(N2CCOCC2)nc2n(Cc3ccc(F)c(Cl)c3)ccn12 [GSK2297099]	36%	0%	9%	0%	0%	0%	15%	0%	16%	0%
